Reference: PubChem BioAssay (NCATS)
Results filed as inconclusive are left out. Where a call stands in place of a potency, no number is given. Activity calls are given as the source filed them. The call rests on the fitted dose curve; in most records, active means well fitted cell-killing curve with a large enough effect; inconclusive means small, poorly fitted or top-dose-only effect; inactive means no such curve, though single readings can be large or run the other way. Peptide text beside a SMILES is read from it.

test: Cell Viability - LYMP2-001 (AID 921); conditions: LYMP2-001 lymphoblastoid cell viability; series mostly up to 92.2 µM; further: nearly all actives have a fitted effect of over 70% in size
Excerpt: NIH Chemical Genomics Center [NCGC]
NIH Molecular Libraries Screening Centers Network [MLSCN]
National Institutes of Environmental Health Sciences [NIEHS]
National Toxicology Program [NTP]
We have developed a 1536-well cell-based assay for quantitative high throughput screening (qHTS) against a number of cell lines to determine in vitro cytotoxicity of small molecules. This particular assay uses a human lymphoblastoid cell line (LYMP2-001) purchased from Coriell Institute for Medical Research.
NCGC Assay Protocol Summary:
The CellTiter-Glo luminescent cell viability assay (Promega) is a homogeneous method to measure the number of viable cells in culture. The end point readout of this assay is based on quantitation of intracellular ATP, an indicator of metabolic activity, using the luciferase reaction. Luciferase catalyzes the oxidation of beetle Luciferin to oxyluciferin and light in the presence of ATP. The luminescent signal is proportional to amount of ATP present.
Using the CellTiter-Glo luminescent cell viability assay, the amount of cellular ATP was measured in the lymphoblastoid cell line with complete culture medium following compound treatment for 24 hours. The assay was performed in opaque white Kalypsys 1536-well plates. In the screen, tetraoctylammonium bromide was used as positive control. Library compounds were measured for their ability to cause acute toxicity in the cell line, as reflected by a decrease in intracellular ATP levels, in a concentration-dependent manner. […] AC50 values were determined from concentration-response data modeled with the standard Hill equation.
qHTS protocol for CellTiter Glo lymphoblastoid cellular assay
[Step] [Parameter] [Value] [Description]
1. Reagent; 5 uL; 2500 lymphoblastoid cells/well
2. Time; 5 hr; 37 C incubation
4. Controls; 23 nL; Tetraoctylammonium bromide 6.4pM to 92 uM
5. Time; 24 hr; 37 C incubation
6. Reagent; 5 uL; CellTiter Glo reagent
7. Time; 30 min; Room Temperature
8. Detection; Luminescence; Viewlux plate reader
Keywords: cell viability, cytotoxicity, lymphoblastoid cell line, luminescence, NTPHTS, NTPHTS_NCGC, NIEHS, DSSTox, MLSMR, MLSCN, NIH Roadmap, qHTS, NCGC
Potency means the concentration at half of the fitted maximal effect.

SMILES | Potency
CCCc1cc(=O)[nH]c(=S)[nH]1 | inactive
Cc1ccc(C)c(OCCCC(C)(C)C(=O)O)c1 | inactive
COc1c2occc2cc2ccc(=O)oc12 | inactive
CC(=O)Nc1ccc(O)cc1 | inactive
COC(=O)[C@H](Cc1ccccc1)NC(=O)[C@@H](N)CC(=O)O (H-Asp-Phe-OMe) | inactive
c1ccc2[nH]c(-c3cscn3)nc2c1 | inactive
CN(C)c1ccc2nc3ccc(=[N+](C)C)cc-3sc2c1 | 10 µM (active)
CS(=O)(=O)OCCCCOS(C)(=O)=O | inactive
CCc1nc(N)nc(N)c1-c1ccc(Cl)cc1 | inactive
NS(=O)(=O)c1cc(C(=O)O)c(NCc2ccco2)cc1Cl | inactive
